Several values for one entry are separate records, joined by “and”; a condition that tells them apart may be missing. Equal entries are not always repeated. Records with an inconclusive call do not appear. Values without a mark were called inactive. Activity calls are given as the source filed them. Unless noted, the call rests on the fitted dose curve; in most records, active means well fitted curve in the direction sought with a large enough effect; inconclusive means small, poorly fitted or top-dose-only effect, or another doubt; inactive means no such curve, though single readings can be large; an effect the other way counts as inactive or inconclusive.
On the % scale 0 is the no-effect control and ±100 the full control effect; potency means the concentration at half of the fitted maximal effect.

One test deals with Cytochrome P450 2D6 (Homo sapiens) (UniProt P10635). The experiment in a line: Cytochrome P450 family 2 subfamily D member 6 (CYP2D6) small molecule antagonists: luciferase biochemical (cell-free) qHTS assay (AID 1645840; active means well fitted curve in the direction sought with a large enough effect in the repeat runs; an effect the other way counts as inactive or inconclusive; further: nearly all actives have a fitted effect of over 55% in size). Conditions: P450-Glo CYP2D6 enzyme, luciferin luminescence, 1 h; series mostly up to 57.4 µM; activity change, negative = inhibition: at the top concentration. Summed up: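 P450-Glo CYP2D6 system: proluciferin substrate converted by enzyme to luciferin, read by luminescence proportional to activity. Enzyme-substrate mix with compound 10 min at room temperature, then NADPH regeneration 1 h before detection reagent.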
Sequence of Cytochrome P450 2D6 (Homo sapiens) (P10635 whole entry, looked up): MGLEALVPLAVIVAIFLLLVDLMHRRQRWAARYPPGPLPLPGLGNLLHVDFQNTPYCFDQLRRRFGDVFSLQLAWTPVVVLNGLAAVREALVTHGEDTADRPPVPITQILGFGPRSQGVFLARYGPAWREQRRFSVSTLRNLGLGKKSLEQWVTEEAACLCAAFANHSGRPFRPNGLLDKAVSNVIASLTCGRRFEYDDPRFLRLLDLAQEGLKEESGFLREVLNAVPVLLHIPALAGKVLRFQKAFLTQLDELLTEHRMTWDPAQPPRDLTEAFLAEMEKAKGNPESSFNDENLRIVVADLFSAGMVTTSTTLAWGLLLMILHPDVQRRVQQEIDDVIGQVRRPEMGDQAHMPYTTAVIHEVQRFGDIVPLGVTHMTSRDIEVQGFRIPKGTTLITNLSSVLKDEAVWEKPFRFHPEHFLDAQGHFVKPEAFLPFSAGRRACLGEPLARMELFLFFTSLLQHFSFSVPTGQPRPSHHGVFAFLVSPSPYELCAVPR
`O=C(NCC1CCN(Cc2cccc(Cl)c2)CC1)[C@@H]1CCCN(c2ncnc3c2nc2n3CCCC2)C1`: the Potency was 15.1 µM (active).

`CCn1c2ccccc2c2cc(Nc3ccnc(NCCCN4CCOCC4)n3)ccc21`: the “activity change, negative = inhibition” value is 25.9%.

As for `NC(=O)c1cnc(N[C@@H]2CCCC[C@H]2N)nc1Nc1cccc(-n2nccn2)c1`, the Potency is 19 µM (active).

As to `O=C(Nc1cc(C(F)(F)F)cc(C(F)(F)F)c1)c1cnc(Cl)nc1C(F)(F)F`, the Potency was 19 µM (active).

As for `N#Cc1ccc(O[C@@H]2c3ccccc3C[C@H]2N2CCC[C@@H](N)C2)c(Cl)c1`, the Potency was 0.169 µM (active).

On to `CC(C)(Cc1nc(-c2ccc(O)cn2)no1)C(=O)NC1=C(C(=O)O)CCCC1`, for which the “activity change, negative = inhibition” value is 3.11%.

Take `N[C@@H]1c2cccnc2[C@H](OC(=O)N2CCC(n3c(=O)[nH]c4ncccc43)CC2)CC[C@H]1c1cccc(F)c1F`: the Potency was 6.74 µM (active).

Turning to `C[C@H](CN(C)C)Oc1nc(Nc2cc3cccc(Cl)c3cn2)cnc1C#N`, the Potency is 0.674 µM (active).

As for `CCN1CCN(Cc2ccc(NC(=O)c3ccc(C)c(Oc4ccnc5[nH]ccc45)c3)cc2C(F)(F)F)CC1`, the Potency was 10.7 µM (active).

Regarding `CC(C)NCCCn1c(Sc2cc3c(cc2I)OCO3)nc2c(N)ncnc21`, the Potency was 0.536 µM (active).

Consider `CCC(=O)N1CCOc2c(cc(-c3ccc(OC)c(OC)c3)cc2OC[C@H]2CCCN(C)C2)C1`, for which the Potency was 13.5 µM (active).

`CC(=O)Nc1nc(C)c(-c2nc(N3CCCC(O)C3)no2)s1` (stereo unspecified): the Potency is 4.25 µM (active).

As to `Cc1cccc(C#Cc2cc(F)cc(C#N)c2)n1`, the “activity change, negative = inhibition” value was -9.1%.

With `CC1=C(c2ccc(NC(=O)c3c(F)cccc3F)cc2)CN(c2nccs2)CC1`, the “activity change, negative = inhibition” value is 0.586%.

As for `C#Cc1cccc(Nc2nc3cc(C(=O)O)ccc3c3cncnc23)c1`, the “activity change, negative = inhibition” value was 0.782%.

With `CC(C)(Cc1ccccc1)NCC(O)c1ccc(O)c(NS(C)(=O)=O)c1` (stereo unspecified), the Potency was 3.79 µM (active).

For the compound `Cc1[nH]c2ccccc2c1CCNC(=O)c1cccs1`, the Potency was 23.9 µM (active).

Take `Cc1cc(CS(=O)(=O)c2ccccc2)cc(OCc2ccc(CN3CCCC3CO)cc2)c1` (stereo unspecified): the Potency is 0.952 µM (active).

Consider `CN1CCN(C2=Nc3ccccc3Nc3ccc(OS(=O)(=O)C(F)(F)F)cc32)CC1`, for which the Potency is 3.38 µM (active).

`CC(C)c1ccc(NC(=O)Cn2cnc3c2c(=O)n(C)c(=O)n3C)cc1`: the “activity change, negative = inhibition” value is -0.0062%.

Take `CC(C)Oc1ccc(-c2cnc3c(-c4ccnc5ccccc45)cnn3c2)cc1`: the “activity change, negative = inhibition” value is -2.27%.

`CC(C)C[C@@H](C(=O)N[C@@H](Cc1ccc(OCc2ccccc2)cc1)C(=O)NC(C)(C)C)N(C)Cc1ccc(C(C)(C)C)cc1`: the “activity change, negative = inhibition” value was 13.3%.

Turning to `CN(C)C(=O)COC(=O)c1cc(-c2ccc(C3CCNCC3)cc2)c2ccc(-c3ccc(C(F)(F)F)cc3)cc2c1`, the Potency is 10.7 µM (active).

Turning to `O=C(Nc1ccccc1Cl)c1cnc2ccc(C3CCNCC3)cn12`, the “activity change, negative = inhibition” value was -8.51%.

As to `CN(C)CCn1cc(-c2ccc(F)cc2)c(-n2cccc2)n1`, the Potency was 15.1 µM (active).

Take `O=c1ccc2ccc(OCCCCN3CCN(c4cccc5sccc45)CC3)cc2[nH]1`: the Potency is 1.34 µM (active).

For `Cc1nc(NC(=O)N2CCC[C@H]2C(N)=O)sc1-c1ccnc(C(C)(C)C(F)(F)F)c1`, the “activity change, negative = inhibition” value was 0.0659%.

As to `c1ccc(-c2ccc(CNc3nc(-c4ccccn4)nnc3-c3ccccc3)cc2)cc1`, the Potency is 2.68 µM (active).

On to `COc1nc2ccc(Br)cc2cc1[C@@H](c1ccccc1)[C@@](O)(CCN(C)C)c1cccc2ccccc12`, for which the Potency is 7.56 µM (active).

For `CC[N+]1(C/C2=C/CCCCCC2)CCC(NC(=O)C2c3cc(Cl)ccc3Oc3ccc(Cl)cc32)CC1` (stereo unspecified), the Potency was 0.425 µM (active).

On to `Cc1c(C2=CCN(C(=O)N(C)C(C)C)CC2)nnn1-c1cccnc1F`, for which the “activity change, negative = inhibition” value was -19.1%.

Regarding `Cc1nc2c(C(F)(F)F)cccc2nc1-c1ccc(-c2cccc(S(C)(=O)=O)c2)cc1`, the “activity change, negative = inhibition” value is 2.82%.

Take `CC(=O)NC[C@H]1CN(c2ccc(N3CCSCC3)c(F)c2)C(=O)O1`: the “activity change, negative = inhibition” value was -1.45%.

Take `CC#CCn1c(N2CCCC(N)C2)nc2c1c(=O)n(Cc1nc(C)c3ccccc3n1)c(=O)n2C` (stereo unspecified): the “activity change, negative = inhibition” value is -3.58%.

As to `Cc1nc(-c2cn3c(n2)-c2ccc(-c4cnn(C(C)(C)C(N)=O)c4)cc2OCC3)n(C(C)C)n1`, the “activity change, negative = inhibition” value is 5.44%.

For the compound `O=c1cc(OCc2ccc(F)cc2)ccn1-c1ccc(OCCN2CCCC2)cc1`, the Potency was 16.9 µM (active).

`CC(NC(=O)Cc1cc(F)cc(F)c1)C(=O)NC1C(=O)N(C)c2ccccc2-c2ccccc21` (stereo unspecified): the “activity change, negative = inhibition” value is -1.25%.

Consider `Cn1cc(-c2cnn3c(N)c(Br)c([C@@H]4CCCNC4)nc23)cn1`, for which the Potency is 10.7 µM (active).

For the compound `COc1ccnc(CS(=O)c2nc3cc(OC(F)F)ccc3[nH]2)c1OC` (stereo unspecified), the “activity change, negative = inhibition” value is -24.7%.

System in another test: not listed separately
Kind of test: Primary qHTS for inhibitors of nuclear receptor binding SET domain protein 2 (NSD2) in an isogenic RCH-ACV NSD2 p.E1099K mutant (9B) (AID 1645876). Further: nearly all actives have a fitted effect of over 70% in size. The conditions noted are these: RCH-ACV (leukaemia line) NSD2 E1099K (9B) viability, CellTiter-Glo, 72 h; series mostly up to 44.9 µM; activity change, negative = viability loss: at the top concentration. (In general: Quantitative high-throughput screening tests each substance at several concentrations.)
In the case of `O=C(NCC1CCN(Cc2cccc(Cl)c2)CC1)[C@@H]1CCCN(c2ncnc3c2nc2n3CCCC2)C1`, the “activity change, negative = viability loss” value was -19%.

For `CCn1c2ccccc2c2cc(Nc3ccnc(NCCCN4CCOCC4)n3)ccc21`, the Potency is 2.9 µM (active).

As to `NC(=O)c1cnc(N[C@@H]2CCCC[C@H]2N)nc1Nc1cccc(-n2nccn2)c1`, the Potency was 0.649 µM (active).

With `O=C(Nc1cc(C(F)(F)F)cc(C(F)(F)F)c1)c1cnc(Cl)nc1C(F)(F)F`, the Potency was 25.8 µM (active).

Turning to `N#Cc1ccc(O[C@@H]2c3ccccc3C[C@H]2N2CCC[C@@H](N)C2)c(Cl)c1`, the Potency was 20.5 µM (active).

`CC(C)(Cc1nc(-c2ccc(O)cn2)no1)C(=O)NC1=C(C(=O)O)CCCC1`: the “activity change, negative = viability loss” value is -23.4%.

Turning to `N[C@@H]1c2cccnc2[C@H](OC(=O)N2CCC(n3c(=O)[nH]c4ncccc43)CC2)CC[C@H]1c1cccc(F)c1F`, the “activity change, negative = viability loss” value is -8.59%.

As for `C[C@H](CN(C)C)Oc1nc(Nc2cc3cccc(Cl)c3cn2)cnc1C#N`, the Potency is 459 nM (active) and 934 nM (active).

For `CCN1CCN(Cc2ccc(NC(=O)c3ccc(C)c(Oc4ccnc5[nH]ccc45)c3)cc2C(F)(F)F)CC1`, the Potency is 0.713 µM (active).

For the compound `CC(C)NCCCn1c(Sc2cc3c(cc2I)OCO3)nc2c(N)ncnc21`, the Potency is 0.365 µM (active).

Consider `CCC(=O)N1CCOc2c(cc(-c3ccc(OC)c(OC)c3)cc2OC[C@H]2CCCN(C)C2)C1`, for which the Potency was 8.17 µM (active).

As for `CC(=O)Nc1nc(C)c(-c2nc(N3CCCC(O)C3)no2)s1` (stereo unspecified), the Potency was 0.916 µM (active).

Turning to `Cc1cccc(C#Cc2cc(F)cc(C#N)c2)n1`, the “activity change, negative = viability loss” value is -9.55%.

Regarding `CC1=C(c2ccc(NC(=O)c3c(F)cccc3F)cc2)CN(c2nccs2)CC1`, the “activity change, negative = viability loss” value was -22.2%.

As for `C#Cc1cccc(Nc2nc3cc(C(=O)O)ccc3c3cncnc23)c1`, the Potency was 4.09 µM (active).

With `CC(C)(Cc1ccccc1)NCC(O)c1ccc(O)c(NS(C)(=O)=O)c1` (stereo unspecified), the “activity change, negative = viability loss” value was -28.6%.

With `Cc1[nH]c2ccccc2c1CCNC(=O)c1cccs1`, the “activity change, negative = viability loss” value is -10.4%.

With `Cc1cc(CS(=O)(=O)c2ccccc2)cc(OCc2ccc(CN3CCCC3CO)cc2)c1` (stereo unspecified), the Potency was 14.5 µM (active).

Turning to `CC(C)c1ccc(NC(=O)Cn2cnc3c2c(=O)n(C)c(=O)n3C)cc1`, the “activity change, negative = viability loss” value was -27.7%.

Regarding `CC(C)Oc1ccc(-c2cnc3c(-c4ccnc5ccccc45)cnn3c2)cc1`, the compound was called inactive.

Regarding `CC(C)C[C@@H](C(=O)N[C@@H](Cc1ccc(OCc2ccccc2)cc1)C(=O)NC(C)(C)C)N(C)Cc1ccc(C(C)(C)C)cc1`, the “activity change, negative = viability loss” value was -32%.

With `CN(C)C(=O)COC(=O)c1cc(-c2ccc(C3CCNCC3)cc2)c2ccc(-c3ccc(C(F)(F)F)cc3)cc2c1`, the Potency is 4.59 µM (active).

In the case of `O=C(Nc1ccccc1Cl)c1cnc2ccc(C3CCNCC3)cn12`, the Potency is 1.29 µM (active).

Consider `CN(C)CCn1cc(-c2ccc(F)cc2)c(-n2cccc2)n1`, for which the “activity change, negative = viability loss” value is -13.3%.

As to `O=c1ccc2ccc(OCCCCN3CCN(c4cccc5sccc45)CC3)cc2[nH]1`, the Potency is 14.5 µM (active).

For the compound `Cc1nc(NC(=O)N2CCC[C@H]2C(N)=O)sc1-c1ccnc(C(C)(C)C(F)(F)F)c1`, the Potency is 1.63 µM (active) and 2.63 µM (active).

Regarding `c1ccc(-c2ccc(CNc3nc(-c4ccccn4)nnc3-c3ccccc3)cc2)cc1`, the Potency is 2.95 µM (active).

In the case of `CC[N+]1(C/C2=C/CCCCCC2)CCC(NC(=O)C2c3cc(Cl)ccc3Oc3ccc(Cl)cc32)CC1` (stereo unspecified), the Potency was 23 µM (active).

With `Cc1c(C2=CCN(C(=O)N(C)C(C)C)CC2)nnn1-c1cccnc1F`, the “activity change, negative = viability loss” value is -27.8%.

As to `Cc1nc2c(C(F)(F)F)cccc2nc1-c1ccc(-c2cccc(S(C)(=O)=O)c2)cc1`, the “activity change, negative = viability loss” value is -29%.

Consider `CC(=O)NC[C@H]1CN(c2ccc(N3CCSCC3)c(F)c2)C(=O)O1`, for which the “activity change, negative = viability loss” value is -16.6%.

With `CC#CCn1c(N2CCCC(N)C2)nc2c1c(=O)n(Cc1nc(C)c3ccccc3n1)c(=O)n2C` (stereo unspecified), the “activity change, negative = viability loss” value was -21%.

On to `Cc1nc(-c2cn3c(n2)-c2ccc(-c4cnn(C(C)(C)C(N)=O)c4)cc2OCC3)n(C(C)C)n1`, for which the Potency was 7.3 nM (active) and 18.6 nM (active).

For `O=c1cc(OCc2ccc(F)cc2)ccn1-c1ccc(OCCN2CCCC2)cc1`, the Potency was 23 µM (active).

On to `CC(NC(=O)Cc1cc(F)cc(F)c1)C(=O)NC1C(=O)N(C)c2ccccc2-c2ccccc21` (stereo unspecified), for which the Potency is 2.58 µM (active).

In the case of `Cn1cc(-c2cnn3c(N)c(Br)c([C@@H]4CCCNC4)nc23)cn1`, the Potency is 1.15 µM (active) and 3.72 µM (active).

Turning to `COc1ccnc(CS(=O)c2nc3cc(OC(F)F)ccc3[nH]2)c1OC` (stereo unspecified), the “activity change, negative = viability loss” value is -23.4%.

The values above are taken from PubChem BioAssay (NCATS).
